“And” between values parts separate entries of the source, which are not always exact repeats. Equal entries are not always repeated. Records with an inconclusive call do not appear. The source made the active and inactive calls. Calls follow the shape of the dose curve; as a rule, active = well fitted activation curve with a large enough effect in the repeat runs; inconclusive = weak or mixed curves; inactive = flat fitted curve, though single readings scatter.
% is scaled to controls: 0 for no effect and ±100 for the full control effect; potency is read from the fitted curve at half-maximal effect.

This test is described as follows: A CellTox Green Cytotoxicity Assay to monitor cytotoxicity in HEK293 cells - 40 hour (AID 1224871). Also: nearly all actives have a fitted effect of over 45% in size. The settings on record: CellTox Green fluorescence; series mostly up to 76.8 µM; cytotoxicity increase: at the top concentration. The text has this: National Center for Advancing Translational Sciences [NCATS]
NIH Chemical Genomics Center [NCGC]
U.S. Environmental Protection Agency [EPA]
National Institutes of Environmental Health Sciences [NIEHS]
National Toxicology Program [NTP]
Cell-based models are critical for drug discovery. Determining the natural cytotoxic effects resulting from test compounds is an essential research activity. A CellTox Green Cytotoxicity Assay to monitor cytotoxicity in real time of continues cell culture during 40 hours of the compound treatment was used to screen Tox21 10K library compounds in Hek293 cells. CellTox Green Cytotoxicity Assay is a nonlytic, homogeneous, biofluorescent method to measure cytotoxicity in cell culture after experimental manipulation. The assay system uses a proprietary asymmetric cyanine dye that is excluded from viable cells but preferentially stains the dead cell's DNA. […] Viable cells produce no appreciable increases in fluorescence. Therefore, the fluorescence signal produced by the binding interaction with dead cell DNA is proportional to cytotoxicity.
The mixture of Hek293 cell suspension and reagents were dispensed at 600cells/6 ul/well in 1536-well tissue culture treated black solid bottom plates using a Multidrop dispenser. After the assay plates were incubated at a 37 C/5% CO2 incubator for 5 hours, 23 nL of compounds dissolved in DMSO, positive and negative controls was transferred to the assay plate by a pintool work station. The plates were incubated at 37 C for 40 hours. The fluorescence intensity were measured at 0h, 8h, 16h, 24h, 32h and 40h time points using ViewLux plate reader during compound treatment.
For `CCCCC(=O)OCC(=O)[C@H]1[C@H](C)C[C@H]2[C@@H]3C[C@H](F)C4=CC(=O)C=C[C@]4(C)[C@@]3(F)[C@@H](O)C[C@@]21C`, the “cytotoxicity increase” value is 4.72% [at 35.3 µM] (inactive).

On to `CCn1cc(C(=O)O)c(=O)c2cnc(N3CCNCC3)nc21`, for which the “cytotoxicity increase” value is 14.1% [at 35.3 µM] (inactive).

As for `CCOc1ccc(N)c([N+](=O)[O-])c1`, the “cytotoxicity increase” value is -2.16% (inactive).

`O=C(Nc1ccc(S(=O)(=O)N2CCOCC2)cc1)c1cc(Cl)ccc1NS(=O)(=O)c1ccc(Cl)s1`: the Potency was 21.3 µM (active).

As to `OCCN1CCN(CCCN2c3ccccc3C=Cc3ccccc32)CC1`, the “cytotoxicity increase” value was -6.4% [at 35.3 µM] (inactive).

For the compound `CCOC(=O)NCCOc1ccc(Oc2ccccc2)cc1`, the “cytotoxicity increase” value was 2.6% (inactive).

In the case of `O=C1OC(=O)C2C3C=CC(C3)C12` (stereo not given), the “cytotoxicity increase” value is -11.4% (inactive).

Regarding `C/C(=C(\CCOP(=O)(O)O)SC(=O)c1ccccc1)N(C=O)Cc1cnc(C)nc1N`, the cytotoxicity increase is -7.37% [at 6.97 µM] (inactive).

Regarding `O=C1CCC(=O)O1`, the “cytotoxicity increase” value is -1.25% (inactive).

`Nc1cc(C(=O)O)c(O)c(S(=O)(=O)O)c1`: the “cytotoxicity increase” value is -7.51% (inactive).

As to `Cc1cccc(C)c1NC(=O)CN(CC(=O)O)CC(=O)O`, the “cytotoxicity increase” value is -13.1% [at 35.3 µM] (inactive).

In the case of `C=CC(=O)OCCOCCOCCOCCOC(=O)C=C`, the Potency was 49.2 µM (active) and 48.5 µM (active).

As to `CCCCOC(=O)CCCCCCCC(=O)OCCCC`, the “cytotoxicity increase” value was -16.7% (inactive).

For `COc1cc(Cl)ccc1Oc1ccc(Cl)cc1Cl`, the “cytotoxicity increase” value is 5.05% (inactive).

With `CCN(CC)CCNC(=O)c1cc(Br)c(N)cc1OC`, the “cytotoxicity increase” value was -2.11% [at 35.3 µM] (inactive).

For `Cc1cc(C(=O)O)ccc1[N+](=O)[O-]`, the “cytotoxicity increase” value is 2.16% (inactive).

Take `ClCCOCCOCCCl`: the “cytotoxicity increase” value is -19.2% (inactive).

Take `Nc1ncn([C@H]2C[C@H](O)[C@@H](CO)O2)c(=O)n1`: the “cytotoxicity increase” value was -1.89% [at 35.3 µM] (inactive).

For `O=C(O)c1ccccc1Cl`, the “cytotoxicity increase” value is -38.2% (inactive).

With `CCc1cc(C2=C(C(=O)O)N(c3ccccc3C(F)(F)F)S(=O)(=O)c3ccccc32)cc2c1OCO2`, the “cytotoxicity increase” value is -2.18% (inactive).

Take `Cc1cccc(Nc2ccccc2)c1`: the Potency was 34.7 µM (active).

In the case of `CCOc1ccc(N=Nc2ccc(/C=C/c3ccc(N=Nc4ccc(OCC)cc4)cc3S(=O)(=O)O)c(S(=O)(=O)O)c2)cc1`, the “cytotoxicity increase” value is -40.3% (inactive).

Turning to `O=C(NCCO[N+](=O)[O-])c1cccnc1`, the “cytotoxicity increase” value is -2.67% [at 35.3 µM] (inactive).

In the case of `CC(C)(C)Cl`, the “cytotoxicity increase” value is 2.25% (inactive).

With `O=[N+]([O-])c1ccc2[nH]ncc2c1`, the “cytotoxicity increase” value was -1.63% (inactive).

Consider `COc1cc2c(cc1OC)C(C(C(=O)N(CCc1ccc(OC)c(OC)c1OC)CCc1ccc(OC)c(OC)c1OC)c1ccccc1)=NCC2` (stereo not given), for which the “cytotoxicity increase” value was -4.87% [at 35.3 µM] (inactive).

For the compound `COS(=O)(=O)C(F)(F)F`, the “cytotoxicity increase” value was 2.01% (inactive).

Turning to `COc1ccc(-c2nc3ccc(C4=NNC(=O)CC4C)cc3[nH]2)cc1` (stereo not given), the “cytotoxicity increase” value is -21.7% [at 35.3 µM] (inactive).

For the compound `Cc1ccc(C(C)OC(=O)C2(C)CCC(C(=O)O)C2(C)C)cc1` (stereo not given), the “cytotoxicity increase” value is -13.4% [at 35.3 µM] (inactive).

Take `CC(=O)NO`: the “cytotoxicity increase” value is 3.68% [at 35.3 µM] (inactive).

For `CCO[Si](CCCCl)(OCC)OCC`, the “cytotoxicity increase” value is 19.1% (inactive).

On to `CCCCCCCC/C=C\CCCCCCCC(=O)OCC`, for which the “cytotoxicity increase” value is -15% (inactive).

Turning to `CO[C@@H]1[C@H](OC(=O)/C=C/C=C/C=C/C=C/C(=O)O)CC[C@]2(CO2)[C@H]1[C@@]1(C)O[C@@H]1CC=C(C)C`, the “cytotoxicity increase” value was 13.7% (inactive).

`CN1C[C@H]2c3ccccc3Oc3ccc(Cl)cc3[C@@H]2C1`: the “cytotoxicity increase” value was 22.9% [at 35.3 µM] (inactive).

Consider `CCCCCCCCO[C@@H]1O[C@H](CO)[C@@H](O)[C@H](O)[C@H]1O`, for which the “cytotoxicity increase” value was 9.89% (inactive).

Regarding `NS(=O)(=O)c1ccc(N2CCCCS2(=O)=O)cc1`, the “cytotoxicity increase” value is -18.3% [at 35.3 µM] (inactive).

With `C/C=C(/C(=C/C)c1ccc(OC(C)=O)cc1)c1ccc(OC(C)=O)cc1`, the “cytotoxicity increase” value was -18.4% [at 35.3 µM] (inactive).

Regarding `Cc1cc(N)c2cc(NC(=O)Nc3ccc4nc(C)cc(N)c4c3)ccc2n1`, the “cytotoxicity increase” value was -35.3% [at 35.3 µM] (inactive).

On to `O=C(O)C(S)C(S)C(=O)O` (stereo not given), for which the “cytotoxicity increase” value was -0.139% [at 35.3 µM] (inactive).

Take `Nc1ccc(N)c2c1C(=O)c1ccccc1C2=O`: the “cytotoxicity increase” value is -31.4% (inactive).

These data come from PubChem BioAssay (Tox21).
